Shown are actives, neighbours in structure and some others; about 2.8% of the full set was active somewhere.
WRN inhibitor – qHTS for Inhibitors of WRN Helicase. Bifunctional 3'-5' exonuclease/ATP-dependent helicase WRN (Homo sapiens), Q14191. WRN helicase unwinding, fluorescent forked duplex, kinetic. Potency, µM (series often up to 114 µM), inactives show top-dose activity change, negative = inhibition, usual class: inhibitors. actives 0.46% (n = 360,000); also: potency is read from the fitted curve at half-maximal effect; % is scaled to controls: 0 for no effect and ±100 for the full control effect; nearly all actives have a fitted effect of over 55% in size
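Primary qHTS, 1536-well format. 20 nM WRN + compound, 15 min RT; start with 100 nM forked fluorophore/quencher duplex, 2 mM ATP (final); kinetic read ex 525/em 598 nm.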
Pol kappa inh-1 – qHTS for Inhibitors of Polymerase Kappa; DNA polymerase kappa (Homo sapiens), Q9UBT6; purified Pol kappa, fluorescent DNA synthesis assay, 10 min; Potency, µM (highest dose often 107 µM), for inactives: top-dose activity, negative = inhibition, hits mostly inhibitors; actives 0.53% (n = 400,000); AID 588579, 2011; also: potency is read from the fitted curve at half-maximal effect; % is scaled to controls: 0 for no effect and ±100 for the full control effect
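10 nM Pol kappa was preincubated with compounds for 15 min at room temperature. Reaction started with 50 nM (final) substrate. Fluorescence read kinetically at 0 and 10 min.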
POLB inh – qHTS Assay for Inhibitors of DNA Polymerase Beta; P06746; Pol beta primer extension/strand displacement, fluorescence kinetic; actives 1.3% (n = 340,000); Potency, µM (top dose mostly 114 µM), inactives show at the top dose activity change, negative = inhibition, most hits filed as inhibitors; also: potency is read from the fitted curve at half-maximal effect; % is scaled to controls: 0 for no effect and ±100 for the full control effect
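Preincubation: enzyme (10 nM) with compound, 15 min, RT. Reaction: substrate added to 50 nM final. Reads: 0 and 10 min. Analysis: normalized, Hill fit.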
PI5P4Ka inh – qHTS for Inhibitors of phosphatidylinositol 5-phosphate 4-kinase (PI5P4K); max response, %; Phosphatidylinositol 5-phosphate 4-kinase type-2 alpha (Homo sapiens), P48426; AID 652105, 2013; PI5P4Kalpha enzyme, ADP-Glo luminescence, 60 min; hits give low values; actives 1.2% (n = 330,000); active = max response of -50% or lower; inconclusive = between -30% and -50%; inactive = -30% or higher; also: value at the top dose of about 77 µM; % is scaled to controls: 0 for no effect and ±100 for the full control effect
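Human PI5P4Kalpha with substrate in 0.038 M HEPES pH 7.4, 0.28 mM EGTA, 0.1% CHAPS, 5% DMSO; reaction started with 5 microM ATP (final), 60 min at room temperature. ADP formed read by ADP-Glo luminescence.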
Pol iota inh – qHTS for Inhibitors of Polymerase Iota. DNA polymerase iota (Homo sapiens), Q9UNA4. Pol iota fluorescent replication assay, 10 min. Potency, µM (top dose mostly 115 µM), inactives show at the top dose activity, negative = inhibition, actives largely listed as inhibitors. actives 1% (n = 390,000). AID 588590, 2011; also: potency is read from the fitted curve at half-maximal effect
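Pol iota at 10 nM preincubated 15 min with compounds at room temperature; reaction started with fluorescent substrate, 50 nM final. Fluorescence read kinetically at 0 and 10 min; buffer-only wells as negative control.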
Pol eta inh-1 – qHTS for Inhibitors of Polymerase Eta | DNA polymerase eta (Homo sapiens), Q9Y253 | AID 588591, 2011 | recombinant Pol eta, fluorescent DNA replication assay | Potency, µM (series often up to 114 µM), inactives show at the highest dose activity change, negative = inhibition, actives largely listed as inhibitors | actives 1.2% (n = 390,000); also: potency is read from the fitted curve at half-maximal effect; % is scaled to controls: 0 for no effect and ±100 for the full control effect
Target sequence (Q9Y253 whole entry, looked up): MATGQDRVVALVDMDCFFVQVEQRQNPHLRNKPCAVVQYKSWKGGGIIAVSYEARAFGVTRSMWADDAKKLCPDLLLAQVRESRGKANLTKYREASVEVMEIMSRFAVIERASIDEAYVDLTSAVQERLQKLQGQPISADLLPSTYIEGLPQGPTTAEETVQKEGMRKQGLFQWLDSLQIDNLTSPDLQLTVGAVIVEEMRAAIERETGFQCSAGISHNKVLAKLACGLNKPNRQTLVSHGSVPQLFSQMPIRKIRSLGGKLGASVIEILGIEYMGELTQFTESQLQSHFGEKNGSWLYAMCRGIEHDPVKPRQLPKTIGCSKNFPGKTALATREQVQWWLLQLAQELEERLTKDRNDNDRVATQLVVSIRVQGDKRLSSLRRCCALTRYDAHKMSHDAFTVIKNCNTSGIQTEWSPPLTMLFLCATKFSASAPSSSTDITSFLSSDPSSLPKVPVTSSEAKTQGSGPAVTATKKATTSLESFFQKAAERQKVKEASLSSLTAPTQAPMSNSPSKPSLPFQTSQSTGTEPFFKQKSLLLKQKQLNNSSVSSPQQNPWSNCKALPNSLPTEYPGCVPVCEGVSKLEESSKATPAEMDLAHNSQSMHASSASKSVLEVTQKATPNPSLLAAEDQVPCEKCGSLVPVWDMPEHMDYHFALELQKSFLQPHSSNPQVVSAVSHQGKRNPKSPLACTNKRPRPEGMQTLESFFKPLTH
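Pol eta at 10 nM preincubated with compounds 15 min at room temperature; reaction started with fluorescent substrate (50 nM final) and read kinetically at 0 and 10 min.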
GALK inh confirm – Confirmation Assay for Inhibitors of Human Galactokinase (GALK); shares compounds with Pol eta inh-1; purified GALK, Kinase-Glo ATP depletion luminescence; Potency, µM (top dose mostly 115 µM), inactives show top-dose activity, negative = inhibition, most hits filed as inhibitors; actives 70% (n = 150); AID 2015, 2009
Redox cycling – Confirmatory Assay for Inhibitors of Human Galactokinase (GALK): Phenol-HRP redox assay counterscreen | shares compounds with Pol eta inh-1 | Potency, µM (titrated, usually from 115 µM), for inactives: at the top dose activity change, negative = H2O2 signal, actives largely listed as inhibitors | Phenol red-HRP H2O2 redox cycling, absorbance 600 nm | actives 40% (n = 150)
HEK293 viability – Secondary Assay for Inhibitors of Human Galactokinase (GALK): HEK-293 Cell Viability Assay | shares compounds with Pol eta inh-1 | HEK-293 viability, ATP luminescence (CellTiter-Glo), 24/48 h | Potency, µM (top dose mostly 46.1 µM), for the others: at the highest dose activity change, negative = cytotoxicity, hits mostly inhibitors | actives 10% (n = 170) | AID 2547, 2010; also: potency is read from the fitted curve at half-maximal effect; % is scaled to controls: 0 for no effect and ±100 for the full control effect
Pol kappa inh-2 – qHTS for Inhibitors of Polymerase Kappa: Confirmatory Assay for Cherry-picked Compounds. purified Pol-kappa, fluorescent strand-displacement substrate. Potency, µM, actives largely listed as inhibitors. shares compounds with Pol eta inh-1. actives 76% (n = 920); also: potency is read from the fitted curve at half-maximal effect
Pol eta inh-2 – qHTS for Inhibitors of Polymerase Eta: Confirmatory Assay for Cherry-picked Compounds. shares compounds with Pol eta inh-1. actives 64% (n = 2,600). Potency, µM, hits mostly inhibitors. Pol eta primer extension, TAMRA/BHQ fluorescence, 10 min; also: potency is read from the fitted curve at half-maximal effect
Numbers without * were called inactive; ! = not active in a repeat; [ ] = dose if it differs, or a comment. Unless noted, calls follow the shape of the dose curve; as a rule, active = well fitted curve in the direction sought with a large enough effect; inconclusive = small, poorly fitted or top-dose-only effect, or another doubt; inactive = no such curve, though single readings can be large; an effect the other way counts as inactive or inconclusive.

How did Nc1ccc2nc(-c3ccc(Cl)cc3)[nH]c2c1 do in these assays?
WRN inhibitor: -7%[57.1 µM]; Pol kappa inh-1: 14%; POLB inh: 0%; PI5P4Ka inh: inconclusive; Pol iota inh: 2%; Pol eta inh-1: -23%

Results for C/C(N)=C(/C#N)C(=O)COC(=O)C1Cc2ccccc2CN1S(C)(=O)=O (stereo not given) ?
WRN inhibitor: -32%; Pol kappa inh-1: inconclusive; POLB inh: 40µM*; PI5P4Ka inh: -59*!; Pol iota inh: 22µM*; Pol eta inh-1: 20µM*; Pol eta inh-2: 67*

Results for COc1cc(/C=C2/C(=O)NN(c3ccc(C)c(Cl)c3)C2=O)cc([N+](=O)[O-])c1O ?
WRN inhibitor: inconclusive; Pol kappa inh-1: 4%; POLB inh: 35µM*; PI5P4Ka inh: -67*; Pol iota inh: 8%; Pol eta inh-1: 28µM*; Pol eta inh-2: 85*

How did O=C1NC(=O)/C(=C/c2ccc(-c3cc(C(=O)O)ccc3Cl)o2)S1 do in these assays?
WRN inhibitor: -10%[11.6 µM]; Pol kappa inh-1: 56µM*; POLB inh: 32µM*; PI5P4Ka inh: -82*; Pol iota inh: 40µM*; Pol eta inh-1: 20µM*; Pol eta inh-2: inconclusive

Results for Cc1ccc(NC(=O)Cn2c(=O)n(CCCCC(=O)NCCc3ccccc3)c(=O)c3ccccc32)cc1 ?
Pol kappa inh-1: 0%; POLB inh: 16%; Pol iota inh: 0%; Pol eta inh-1: 3%

Results for CC1=C(c2ccc(C(C)C)cc2)S(=O)(=O)NC1=NCc1ccc(OC(C)C)cc1 ?
Pol kappa inh-1: 5%; POLB inh: -1%; Pol iota inh: -14%; Pol eta inh-1: -9%

How did S=c1[nH]nc(-c2cc(-c3ccccc3)n[nH]2)n1/N=C/C(Br)=C/c1ccccc1 do in these assays?
WRN inhibitor: 45µM*; Pol kappa inh-1: -32%; POLB inh: 13µM*; PI5P4Ka inh: inconclusive; Pol iota inh: 22µM*; Pol eta inh-1: 50µM*; Pol kappa inh-2: 67*

What do the screens show for `Cc1cc(N2CCC(C)CC2)nc2ccc(NC(=O)CCC(=O)N3CCN(c4ccccc4F)CC3)cc12`?
Pol kappa inh-1: 0%; POLB inh: 7%; Pol iota inh: -12%; Pol eta inh-1: inconclusive

Results for C/C(N)=C(/C#N)C(=O)CSc1ncnc2ccccc12 ?
WRN inhibitor: 0%; Pol kappa inh-1: -6%; POLB inh: inconclusive; PI5P4Ka inh: -11; Pol iota inh: 31%; Pol eta inh-1: inconclusive

How did Cc1cccc(NC(=O)CN2C(=O)S/C(=C\c3ccc(O)c([N+](=O)[O-])c3)C2=O)c1 do in these assays?
WRN inhibitor: inconclusive; Pol kappa inh-1: -15%; POLB inh: inconclusive; PI5P4Ka inh: inconclusive; Pol iota inh: -8%; Pol eta inh-1: inconclusive

What do the screens show for `CCc1cccc(NC(=O)CC2Oc3ccc(C)cc3NC2=O)c1` (stereo not given)?
Pol kappa inh-1: 3%; POLB inh: 2%; Pol iota inh: -23%; Pol eta inh-1: -12%

What do the screens show for `CCc1ccc(CN(C(=O)c2ccc(OC)cc2)C2CCS(=O)(=O)C2)cc1` (stereo not given)?
Pol kappa inh-1: 1%; POLB inh: -3%; Pol iota inh: -1%; Pol eta inh-1: -2%

Results for Cc1c(CCC(=O)NCCCCCC(=O)O)c(=O)oc2cc3occ(-c4ccccc4)c3cc12 ?
WRN inhibitor: inconclusive; Pol kappa inh-1: inconclusive; POLB inh: inconclusive; PI5P4Ka inh: -8; Pol iota inh: 45µM*; Pol eta inh-1: 22µM*; Pol kappa inh-2: inconclusive; Pol eta inh-2: 54*

How did CC1C/C(=C/c2ccncc2)C(=O)/C(=C/c2ccncc2)C1 (stereo not given) do in these assays?
WRN inhibitor: inconclusive; Pol kappa inh-1: 3%; POLB inh: 3%; PI5P4Ka inh: -4; Pol iota inh: inconclusive; Pol eta inh-1: 32µM*; Pol eta inh-2: 76*

How did Cn1c2ccccc2c2cc(/C=N/NC(=O)c3cc(O)cc(O)c3)ccc21 do in these assays?
WRN inhibitor: inconclusive; Pol kappa inh-1: inconclusive; POLB inh: 89µM*; PI5P4Ka inh: -74*; Pol iota inh: 28µM*; Pol eta inh-1: 22µM*; Pol kappa inh-2: 47*; Pol eta inh-2: 54*

What do the screens show for `COc1cc(/C=N/NC(=O)c2ccncc2)ccc1OCC(=O)Nc1ccccc1`?
WRN inhibitor: -7%; Pol kappa inh-1: -6%; POLB inh: 0%; PI5P4Ka inh: 2; Pol iota inh: -19%; Pol eta inh-1: 9%

How did CCOC(=O)c1c(C)[nH]c(C)c1S(=O)(=O)N(C)CC(=O)NCc1ccc(Cl)cc1 do in these assays?
Pol kappa inh-1: -6%[60.1 µM]; POLB inh: 1%; Pol iota inh: 20%; Pol eta inh-1: -15%

How did Cc1ccc(C)c(N2CCN(S(=O)(=O)c3ccc(-c4coc(C)n4)cc3)CC2)c1 do in these assays?
Pol kappa inh-1: -6%[60.1 µM]; POLB inh: 3%; Pol iota inh: 5%; Pol eta inh-1: inconclusive

Bioassay records deposited in PubChem by National Center for Advancing Translational Sciences (NCATS).
